Molecules are shown by their SMILES. The campaign covered roughly 1,300 compounds. About 40 (3%) were called active. For the sample, actives were picked, then their nearest neighbours and some compounds at random. Values without a mark were called inactive. Rule as the data show it: active = inhibition above about 30%; inactive = the rest.

fMet-Leu-Phe receptor (Homo sapiens), sequence (P21462 whole entry, looked up): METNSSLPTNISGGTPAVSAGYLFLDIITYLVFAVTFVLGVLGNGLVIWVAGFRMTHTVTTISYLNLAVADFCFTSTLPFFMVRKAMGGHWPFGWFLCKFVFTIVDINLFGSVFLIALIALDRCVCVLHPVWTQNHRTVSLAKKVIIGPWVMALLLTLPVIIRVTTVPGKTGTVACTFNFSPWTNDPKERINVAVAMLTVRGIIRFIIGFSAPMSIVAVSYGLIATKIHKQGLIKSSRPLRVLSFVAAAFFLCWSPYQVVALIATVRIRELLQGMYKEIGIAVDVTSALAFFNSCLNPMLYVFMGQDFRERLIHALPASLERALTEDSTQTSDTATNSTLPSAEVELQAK

The experiment concerns the target fMet-Leu-Phe receptor (Homo sapiens) (UniProt P21462). Put plainly: FPR1 fluorescent ligand binding inhibitors, primary screen, cell-based, flow cytometry, SAR analysis (AID 722). The following applies: FPR-expressing cells, active compounds read high, concentration not given here.
By inhibition is commonly meant the drop in the measured response relative to a control, in per cent. Take `O=C(Oc1ccc2c(=O)c(Oc3ccccc3Br)c(C(F)(F)F)oc2c1)c1cccs1`: the inhibition is 37.2% (active).
For `CCOc1ccc(C2/C(=C(/O)c3ccccc3)C(=O)C(=O)N2CCO)cc1` (centres undefined), the inhibition was 1.5%.
As for `Cc1ccc(/C(O)=C2\C(=O)C(=O)N(CC3CCCO3)C2c2ccc([N+](=O)[O-])cc2)cc1` (centres undefined), the figure is -3.9%.
For `O=C1NC(c2ccccc2Cl)/C(=C(/O)c2ccc(Br)cc2)C1=O` (centres undefined), the inhibition was 8.6%.
Take `O=C(O)CCCN1C(=O)C(=O)/C(=C(/O)c2ccccc2)C1/C=C/c1ccccc1` (centres undefined): the inhibition is 44.6% (active).
As to `COCCCN1C(=O)C(=O)/C(=C(/O)c2ccccc2)C1c1ccc2c(c1)OCO2` (centres undefined), the inhibition is -1.2%.
`COc1ccc(C2CC(=O)C3=C(C2)NC(=O)CC3c2cccs2)cc1OC` (centres undefined): the inhibition was -3.3%.
On to `Cc1ccc(N2C(=O)C(=O)/C(=C(\O)c3ccccc3)C2c2cccc(F)c2)cc1Br` (centres undefined), for which the inhibition was 30.2% (active).
For `COC(=O)c1c(NC(=O)c2cccc(Br)c2)sc2c1CCCC2`, the inhibition is -4.7%.
With `O=C(C1=C(O)C(=O)N(CC2CCCO2)C1c1cccs1)c1ccco1` (centres undefined), the inhibition is -9.5%.
Turning to `O=C1C(=O)N(CCN2CCOCC2)C(c2ccc(Cl)cc2)/C1=C(\O)c1ccc(F)cc1` (centres undefined), the inhibition was -8.1%.
For the compound `CCOC(=O)c1c(NC(=O)c2cc(F)c(F)cc2Cl)sc2c1CCC2`, the inhibition is -9.6%.
For the compound `COc1cccc(C2/C(=C(/O)c3ccc(Cl)cc3)C(=O)C(=O)N2c2ccc(C)c(Br)c2)c1` (centres undefined), the inhibition is 0.2%.
Regarding `CCCCCCOc1cccc(N2C(=O)C(=O)/C(=C(\O)c3ccccc3)C2c2cccc(F)c2)c1` (centres undefined), the inhibition was 56.3% (active).
`CCOC(=O)c1c(NC(=O)c2ccco2)sc2c1CCC(C)C2` (centres undefined): the inhibition is -0.4%.
As to `COc1ccc(C2C(C(=O)c3ccco3)=C(O)C(=O)N2CCN2CCOCC2)cc1` (centres undefined), the inhibition is 2.9%.
For `O=C1C(=O)N(CCO)C(c2ccc([N+](=O)[O-])cc2)/C1=C(/O)c1ccc(Cl)cc1` (centres undefined), the inhibition is -5.4%.
With `COCCCN1C(=O)C(=O)/C(=C(/O)c2ccccc2)C1c1cc(OC)ccc1OC` (centres undefined), the inhibition is 11.4%.
`Cc1nc2c(-c3ccc(Cl)cc3)c(C(F)(F)F)[nH]n2c(=O)c1Cc1ccccc1`: the inhibition was 50.1% (active).
With `Cc1nnc(N2C(=O)C(=O)/C(=C(/O)c3ccc(F)cc3)C2c2cccc(Oc3ccccc3)c2)s1` (centres undefined), the inhibition was -8.8%.
For `O=C(O)CCCN1C(=O)C(=O)/C(=C(/O)c2ccccc2)C1c1ccc(Br)cc1` (centres undefined), the inhibition was 1.2%.
`Fc1cccc(-c2nn(CN3CCCCC3)c(=S)n2-c2ccccc2)c1`: the inhibition was 4.7%.
As for `COc1cccc(C(=O)N(Cc2ccco2)Cc2ccccc2F)c1`, the inhibition was -2.3%.
For the compound `O=C1CC(c2cccc(F)c2)C2=C(CC(c3cccs3)CC2=O)N1` (centres undefined), the inhibition is -6.6%.
On to `CCOC(=O)c1c(NC(=O)c2cccc(Br)c2)sc(C)c1C`, for which the inhibition was -4.3%.
In the case of `O=C(C1=C(O)C(=O)N(CCCn2ccnc2)C1c1cccc(Br)c1)c1ccco1` (centres undefined) it was 0.3%.
As for `Cc1oc2cc(OCC(=O)O)ccc2c(=O)c1-c1ccc2c(c1)OCCO2`, the figure is 3.2%.
As for `COc1ccc(N(C(=O)c2cccnc2)S(=O)(=O)c2cccs2)cc1`, the figure is 13%; as for `COC(=O)c1ccccc1NC(=O)NC1CCCCC1`, -4.1%.
Consider `CCOc1ccc(/C(O)=C2\C(=O)C(=O)N(CCN3CCOCC3)C2c2ccc(Br)cc2)c(C)c1` (centres undefined), for which the inhibition is -1.7%.
As for `CC(C)c1ccc(C2/C(=C(\O)c3ccccc3)C(=O)C(=O)N2Cc2cccnc2)cc1` (centres undefined), the figure is 40.5% (active).
Regarding `O=C(C1=C(O)C(=O)N(CCCn2ccnc2)C1c1cccnc1)c1ccco1` (centres undefined), the inhibition is 33.2% (active).
Turning to `O=C1C(=O)N(CCO)C(c2cccc(F)c2)/C1=C(/O)c1ccccc1` (centres undefined), the inhibition was -7.5%.
For the compound `Cc1sc2c(c1C)c(=O)n(Cc1ccccc1)c(=O)n2Cc1ccccc1F`, the inhibition is 38.5% (active).
`COc1ccc(OC)c(NC(=O)C(C)n2sc3ccccc3c2=O)c1` (centres undefined): the inhibition is 2.2%.
In the case of `CCOC(=O)c1c(NC(=O)c2ccco2)sc(C)c1C` it was -1.8%.
As for `COc1ccc(OC)c(C2C(C(=O)/C=C/c3ccccc3)=C(O)C(=O)N2CCCCCC(=O)O)c1` (centres undefined), the inhibition was -3.9%.
As for `CC(C)(C)c1ccc(C2/C(=C(\O)c3ccccc3)C(=O)C(=O)N2Cc2cccnc2)cc1` (centres undefined), the figure is -8.3%; as for `O=C(c1ccccc1)N(Cc1ccco1)Cc1ccco1`, 7.4%; as for `COc1cccc(C2C(C(C)=O)=C(O)C(=O)N2c2ccc(C)c(Br)c2)c1` (centres undefined), -9%.
Regarding `Cc1ccccc1C(=O)N1C(=S)C(c2ccc(F)cc2)=NC12CCN(C)CC2`, the inhibition was 3.3%.
In the case of `CCOc1ccc(C2/C(=C(/O)c3ccc(Cl)cc3)C(=O)C(=O)N2c2ccc(C)c(Br)c2)cc1` (centres undefined) it was -0.6%.
Take `O=C(C1=C(O)C(=O)N(CCCN2CCOCC2)C1c1cccnc1)c1cc2ccccc2o1` (centres undefined): the inhibition is 22.2%.
Turning to `O=C(C(Cc1ccccc1)N1Cc2ccccc2C1=O)N1CCCCCC1` (centres undefined), the inhibition is 0.8%.
Regarding `CCOC(=O)c1c(NC(=O)C2CCCC2)sc2c1CCC(CC)C2` (centres undefined), the inhibition is -13.3%.
On to `CCOC(=O)c1c(NC(=O)c2ccc(F)cc2)sc(C)c1C`, for which the inhibition is -3.4%.
In the case of `O=C1CSC(c2ccc(Br)cc2)N1c1cccc(Cl)c1` (centres undefined) it was 2.7%; in that of `CCOc1ccccc1C(=O)N(Cc1cccs1)c1ccc(C)cc1`, 5.8%; in that of `N#Cc1c(N/C(=C\C(=O)c2ccccc2)C(=O)O)sc2c1CCC2`, 53% (active).
As to `COc1ccc(/C(O)=C2\C(=O)C(=O)N(CCN3CCOCC3)C2c2ccc(Br)cc2)cc1` (centres undefined), the inhibition is 2.9%.
Turning to `COc1cc(C)c2c(=O)c(Oc3ccccc3)c(C(F)(F)F)oc2c1`, the inhibition was 4.2%.
As to `CCN1CCC2(CC1)N=C(c1ccccc1)C(=S)N2C(=O)c1ccccc1`, the inhibition was 2.1%.
Turning to `COCCCN1C(=O)C(=O)/C(=C(/O)c2ccc(C)cc2)C1c1cc(OC)ccc1OC` (centres undefined), the inhibition is 0.2%.
Regarding `COc1ccc(/C(O)=C2/C(=O)C(=O)N(CCCn3ccnc3)C2c2ccc(O)c(OC)c2)cc1` (centres undefined), the inhibition was -11%.
`Cc1cc(N2C(=O)CSC2c2ccccc2F)ccc1Br` (centres undefined): the inhibition is 0.4%.
Consider `O=C(C1=C(O)C(=O)N(CCCn2ccnc2)C1c1cccnc1)c1cc2ccccc2o1` (centres undefined), for which the inhibition is 40.4% (active).
Take `COc1ccc(NC(=O)C(NC(=O)Cc2cccs2)c2ccccc2)cc1` (centres undefined): the inhibition was -2.6%.
With `COc1ccc(C2C(C(=O)c3cc4ccccc4o3)=C(O)C(=O)N2CCN(C)C)cc1` (centres undefined), the inhibition is -8.1%.
As for `CCOc1ccccc1C1CC(=O)NC2=C1C(=O)CC(c1ccccc1Cl)C2` (centres undefined), the figure is -7.2%; as for `COc1ccc(C2/C(=C(\O)c3ccccc3)C(=O)C(=O)N2CCCn2ccnc2)c(OC)c1` (centres undefined), 79.1% (active).
Consider `COc1ccccc1C1CC(c2ccccc2)=NN1C(=O)c1ccccc1` (centres undefined), for which the inhibition was 0%.
Regarding `COc1ccc2c(=O)c(-c3ccccc3)c(C(F)(F)F)oc2c1C`, the inhibition was -2.4%.
In the case of `Cc1ccc(C)c(NC(=O)Cn2c(-c3nonc3N)nc3ccccc32)c1` it was 5.3%; in that of `O=C(C1=C(O)C(=O)N(CCCn2ccnc2)C1c1ccc(Cl)cc1)c1cccs1` (centres undefined), 19.5%; in that of `O=C(c1ccccc1F)N(Cc1ccco1)Cc1ccccc1F`, 9.3%.
`CC(=O)C1=C(O)C(=O)N(CCc2c(C)[nH]c3ccccc23)C1c1cccc(F)c1` (centres undefined): the inhibition is 65.2% (active).
Turning to `O=C(C1=C(O)C(=O)N(CCCn2ccnc2)C1c1cccnc1)c1cccs1` (centres undefined), the inhibition is 3.5%.
As for `CCSC1=C(C#N)C(c2ccc3c(c2)OCO3)CC(=O)N1` (centres undefined), the inhibition was -2.1%.
Consider `CCOC(=O)c1cc(C)sc1NC(=O)c1ccc(OC)cc1`, for which the inhibition was -6.6%.
Take `Cc1cccc(C(=O)N(C(=O)c2cccc(C)c2)c2ncccn2)c1`: the inhibition is -8.2%.
As for `Cc1ccc(CN(Cc2ccco2)C(=O)c2cccc(C)c2)cc1`, the figure is -4.5%; as for `O=c1c2cccnc2n(Cc2ccccc2F)c(=O)n1Cc1ccccc1`, -7.5%; as for `COc1ccccc1-c1c(C(F)(F)F)oc2cc(OC(=O)c3ccccc3C)ccc2c1=O`, 2.7%.
As to `Cc1ccc(/C(O)=C2\C(=O)C(=O)NC2c2ccc(C)cc2)cc1` (centres undefined), the inhibition was -7.7%.
As for `CCc1cc2c(=O)c(-c3nc4ccccc4n3C)c(C)oc2cc1O`, the inhibition was -2.5%.
As to `Cc1cccc(C2CC(=O)NC3=C2C(=O)CC(c2cccs2)C3)c1` (centres undefined), the inhibition was 33.7% (active).
Consider `CCOC(=O)c1c(NC(=O)c2cccnc2)sc2c1CCC(C(C)(C)C)C2` (centres undefined), for which the inhibition was -8%.
For `CCc1ccc(C(=O)CSc2nc3nc(C)cc(C)c3c(=O)[nH]2)cc1`, the inhibition was 5.9%.
Turning to `O=C(O)CCc1oc2cc(O)ccc2c(=O)c1-c1nc2ccccc2[nH]1`, the inhibition was 11.1%.
Consider `COc1ccc(/C(O)=C2/C(=O)C(=O)N(c3ccc(C)c(Br)c3)C2c2ccc(O)cc2)cc1` (centres undefined), for which the inhibition is -5.2%.
For the compound `CC(=O)C1=C(O)C(=O)N(CCN2CCOCC2)C1c1ccc([N+](=O)[O-])cc1` (centres undefined), the inhibition was 5.7%.
Take `Cc1ccc(N2C(=O)CSC2c2ccc(C(C)C)cc2)cc1` (centres undefined): the inhibition was -5.6%.
For `Cc1ccc(/C(O)=C2\C(=O)C(=O)NC2c2ccccc2)cc1` (centres undefined), the inhibition was 0.5%.
In the case of `Cc1[nH]n2c(=O)cc(Cc3ccccc3)nc2c1-c1ccccc1`, the inhibition was 6.8%.
As for `COc1ccc(-c2c(C(F)(F)F)oc3cc(OC(=O)c4ccco4)ccc3c2=O)cc1OC`, the inhibition is 43.5% (active).
In the case of `Cc1nc2c(C(=O)N3CCCCC3)c[nH]n2c(=O)c1Cc1ccccc1F`, the inhibition was -4.3%.
On to `CCc1c(C)nc2c(-c3ccc(OC)cc3)c(C)[nH]n2c1=O`, for which the inhibition was 12.9%.
As for `CCc1cc2c(=O)c(-c3nc4ccccc4s3)c(C)oc2cc1OC(C)=O`, the figure is 4%; as for `COc1ccc(C2/C(=C(\O)c3ccc(C)cc3)C(=O)C(=O)N2Cc2cccnc2)c(OC)c1` (centres undefined), 65.6% (active).
As to `Cn1c(OCc2cccnc2)nc2c1c(=O)n(Cc1ccc(F)cc1)c(=O)n2C`, the inhibition is 1%.
As to `CCOC(=O)c1c(NC(=O)c2ccc(Cl)cc2)sc(C)c1C`, the inhibition is -1%.
As to `O=C(C1=C(O)C(=O)N(c2nncs2)C1c1ccccc1F)c1cccs1` (centres undefined), the inhibition was -6.8%.
For `COCCN1C(=O)C(=O)/C(=C(/O)c2ccccc2)C1c1ccc(OC)cc1OC` (centres undefined), the inhibition was 10.5%.
Turning to `Cc1ccc(/C(O)=C2\C(=O)C(=O)N(Cc3cccnc3)C2c2ccc(Br)cc2)cc1` (centres undefined), the inhibition is 61.8% (active).

The values above are taken from PubChem BioAssay AID722 (NMMLSC, 2007).
